# Reference: PubChem BioAssay (NCI)
# About 83,000 compounds went through this panel and 20% of them were active in at least one assay; those are over-represented in the sample as a whole.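 Each cell line was grown in a 96-well plate and treated with one concentration of compound for 48 hours. Values below 10 were considered active.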 A number with no mark means an inactive call. Calls of active or inactive are those of the source.
# What was measured:
# Assay in all cases: NCI-60 one-dose screen, 48 h (100 = growth as untreated, 0 = no growth, -100 = all killed)
# Conditions in all cases: 10 µM unless noted
# [1] = tested on: T-47D breast
# [2] = tested on: BT-549 breast
# [3] = tested on: MDA-MB-435 melanoma
# [4] = tested on: SW-620 colon
# [5] = tested on: MCF7 breast
# [6] = tested on: HCT-116 colon
# [7] = tested on: HCC-2998 colon
# [8] = tested on: KM12 colon
Compound,growth [1],growth [2],growth [3],growth [4],growth [5],growth [6],growth [7],growth [8]
CN(C)CCNc1ccc2ncc(C#Cc3cncc(C(=O)Nc4ccc(CN5CCN(C)CC5)c(C(F)(F)F)c4)c3)n2n1,78.7%,-8.5% (active),40.5%,-6.29% (active),-51.9% (active),5.01% (active),-25.9% (active),-8.42% (active)
CCOC(=O)c1ccccc1NC1=C(Cl)C(=O)c2nc(C)ccc2C1=O,92.8%,114%,111%,94.8%,87.5%,99.1%,97.2%,105%
C#C[C@]1(O)CC[C@H]2[C@@H]3CC=C4c5sc(Nc6cccc(F)c6)nc5CC[C@]4(C)[C@H]3CC[C@@]21C,29.9%,19.4%,29.9%,8.9% (active),0.863% (active),2.09% (active),42%,13.7%
O=C(O)CC1CCN(c2ccc3nnc(Cl)n3n2)CC1,96.8%,101%,105%,102%,91.2%,103%,107%,98.1%
COc1cc(C(=O)c2cc(C(C)=O)c3cccc(C)n23)cc(OC)c1OC,20.3%,25.8%,-30.1% (active),26%,20.3%,16.6%,61.1%,29.8%
COc1cc(-c2nc(-c3ccccc3)[nH]c2-c2ccnc(NCCCNS(=O)(=O)c3cccc(F)c3)n2)ccc1F,66.5%,128%,82%,106%,83.1%,75.1%,142%,85.8%
COc1ccc2c(c1)c(-c1nc(N)nnc1-c1c[nH]c3ccccc13)cn2C,41.2%,49.2%,-47.8% (active),17.2%,15%,23.1%,82.9%,24.4%
C#CCN(C)CCCOc1ccc(NC(=O)CCCCCCCCC(=O)NO)cc1Cl,72.6%,92.5%,74.2%,63.1%,31.9%,39.2%,71.8%,83.4%
C/C(=N/N)c1nnn(-c2ccc(Br)cc2)c1C,102%,102%,102%,105%,77.6%,103%,107%,99.4%
Cc1c(C(=O)/C=C/c2ccc(Cl)cc2)nnn1-c1ccc2oc(=O)ccc2c1,85.5%,109%,99.7%,97.7%,42.2%,88.5%,104%,99.8%
CCOC(=O)C1=C(C)NC(C)=C(C(=O)OC(C)C)C1c1cccc(C#N)c1 (configuration not stated),95.1%,126%,104%,99.2%,94.5%,94%,104%,98%
Clc1ccc(CSc2nnc(-c3ccc(Cl)cc3)n2-c2ccccc2)cc1,80.9%,58.6%,90%,91.6%,84.5%,75.3%,95.8%,92.6%
NC1CC2(CCN(c3cnc(C(=O)Nc4cc(F)cc5cccnc45)cn3)CC2)C1,64.5%,84.8%,70.9%,42.8%,46.2%,38.5%,83.7%,81.7%
COc1ccc(-c2cc(-c3ccc(N4CCOCC4)cc3)n3c(n2)nc2ccccc23)cc1OC,81%,82.3%,93.1%,99.2%,90.1%,96%,110%,99%
O=C1C(SCc2ccccc2)=C(Cl)CN1c1ccc(Cl)cc1,50.4%,109%,100%,101%,25.7%,89.7%,95.9%,99.1%
COC(=O)c1cccc(NC2=C(Cl)C(=O)C(C)=C(C)C2=O)c1,-18.1% (active),96.2%,104%,103%,82%,70.1%,98.2%,49.2%
CN1CC[C@@H]2[C@@]3(C)CC[C@H](O)C(C)(C)[C@@H]3CC[C@@]2(C)[C@]2(C)CC[C@@]3(CO)CCC(C)(C)C[C@@H]3C12 (some centres not stated),79.8%,96.7%,95.7%,90.2%,77%,77.9%,27.5%,96.2%
C/C(=C(/C)C1CC1CCNC1CCC(NC(=O)OC(C)(C)C)CC1)c1ccccc1 (configuration not stated),45.5%,85.5%,52.8%,60.7%,15.5%,33.6%,-55.6% (active),73.7%
CC1=C(C)C(=O)C(Nc2cccc(C(=O)OC(C)(C)C)c2)=CC1=O,65%,82.6%,87.1%,94.8%,46%,75.2%,103%,88.7%
Cc1[nH]c(C(=O)Nc2ccc(C(N)=O)cc2N2CCOC(C)C2)c(Cl)c1Cl (configuration not stated),83%,98.3%,96.1%,109%,93%,92%,105%,104%
CN1CCN(c2ccc(Nc3nc(NCCCNS(=O)(=O)c4ccc(C(F)(F)F)cc4)c4sccc4n3)cc2)CC1,-29% (active),-88.1% (active),-62.4% (active),-33.5% (active),-70% (active),-73.8% (active),-63.5% (active),-25.2% (active)
O=C1Nc2ccccc2/C1=C/c1ccc(OCC(=O)c2ccccc2)cc1,97.6%,118%,102%,102%,88.7%,94.4%,105%,99.9%
CN1CCN(Cc2ccc(NC(=O)c3cncc(C#Cc4cnc5ccc(OC6CCOCC6)nn45)c3)cc2C(F)(F)F)CC1,-56.1% (active),-82.7% (active),-81.6% (active),-18.2% (active),-67.1% (active),-89.5% (active),-68.5% (active),-68.5% (active)
COc1ccc(-c2cc(-c3ccc(N(C)C)cc3)n3c(n2)nc2ccccc23)cc1,2.27% (active),40.1%,74.3%,76.9%,40.7%,15.8%,84.2%,62.3%
Cc1cc2nc(C(Cl)Cl)nc(-c3ccc(S(=O)(=O)N(C)C)cc3)n2n1,69.8%,38.5%,47%,18.2%,62.1%,18.2%,47.6%,39.1%
COc1ccc(/C(=N\N=C(N)N)c2ccc(Cl)cc2)cc1OC,68%,81.2%,58%,73.6%,54.5%,34.8%,69.8%,61.5%
C=C1CCc2nc(SCC(=O)O)ccc2N1,98.5%,114%,101%,106%,99.5%,98%,103%,102%
Nn1c(=O)n(-c2cccc(C(F)(F)F)c2)c(=O)c2cc(-c3ccc(F)cc3F)ccc21,-13.8% (active),-6.33% (active),3.27% (active),17%,1.3% (active),3.16% (active),12.5%,8.93% (active)
OCC(Nc1ncnc2ccc(-c3cnc4cnccn34)cc12)c1ccccc1 (configuration not stated),28.4%,76.2%,90%,105%,60.9%,79.3%,82.9%,80.9%
